Where “and” joins values, the source holds several entries; their conditions need not be identical. Equal values may be shown once. Calls of active or inactive are those of the source. Unless noted, calls follow the shape of the dose curve; as a rule, active = well fitted curve in the direction sought with a large enough effect in the repeat runs; inconclusive = weak or mixed curves; inactive = no such curve, though single readings can be large; an effect the other way counts as inactive or inconclusive.

The nature of assay [1]: qHTS assay for identifying genotoxic compounds that show differential cytotoxicity against isogenic chicken DT40 cell lines with known DNA damage response pathways - wild type cell line (AID 743012). Also: nearly all actives have a fitted effect of over 60% in size. Also: potency is read from the fitted curve at half-maximal effect. In short, it runs like this: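 First, wild type DT40 cells were plated at 300 per well and equilibrated about 0.5 h at 37 C/5% CO2. Next, compounds in DMSO were added and exposure lasted 40 h. Finally, CellTiter-Glo was added for 30 min at room temperature and luminescence recorded.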

The nature of assay [2]: qHTS assay for identifying genotoxic compounds that show differential cytotoxicity against isogenic chicken DT40 cell lines with known DNA damage response pathways - Rev3 mutant cell line (AID 743014). Also: nearly all actives have a fitted effect of over 55% in size. Also: potency is read from the fitted curve at half-maximal effect. Background: Quantitative high-throughput screening tests each substance at several concentrations.
A short description of assay [3]: qHTS assay to identify small molecule antagonists of the thyroid receptor (TR) signaling pathway - cell viability counter screen (AID 743064). Also: nearly all actives have a fitted effect of over 50% in size. Also: potency is read from the fitted curve at half-maximal effect. The gist of the method: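 CellTiter-Fluor readout, 30 min at 37 °C/5% CO2, following 23.5 h incubation of GH3.TRE-Luc cells with test compound and 1 nM T3 (final).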
For assay [4], the system named is thyroid hormone receptor (rat, GH3 cells). The assay can be described thus: qHTS assay to identify small molecule agonists of the thyroid receptor (TR) signaling pathway (AID 743066; calls by dose curve).
Assay [5] addresses Estrogen receptor (Homo sapiens) (UniProt P03372). Nature of the assay: qHTS assay to identify small molecule agonists of the estrogen receptor alpha (ER-alpha) signaling pathway (AID 743075; calls by dose curve;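 also: HEK293 GripTite cells with ER-alpha and UAS-driven beta-lactamase reporter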; also: potency is read from the fitted curve at half-maximal effect).
The nature of assay [6]: qHTS assay to identify small molecule antagonists of the estrogen receptor alpha (ER-alpha) signaling pathway using the BG1 cell line - cell viability counter screen (AID 743081).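 Also: compound given together with 17beta-estradiol as the ER stimulus; series mostly up to about 70 µM; nearly all actives have a fitted effect of over 45% in size.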
Assay [7] is described as follows: qHTS assay for identifying genotoxic compounds that show differential cytotoxicity against isogenic chicken DT40 cell lines with known DNA damage response pathways - Rad54/Ku70 mutant cell line (AID 743015). Also: nearly all actives have a fitted effect of over 60% in size. Also: potency is read from the fitted curve at half-maximal effect.
A short description of assay [8]: qHTS assay to identify small molecule antagonists of the androgen receptor (AR) signaling pathway using the MDA cell line - cell viability counter screen (AID 743041; also: nearly all actives have a fitted effect of over 45% in size). The gist of the method:
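Cells were plated at 3,000 per well and left 5 h. Compounds in DMSO were then pinned in, followed by R1881. After 16 h at 37C, CellTiter-Fluor fluorescence gave viability.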

Assay [9] in a line: qHTS assay to identify small molecule antagonists of the thyroid receptor (TR) signaling pathway (AID 743065). Also: nearly all actives have a fitted effect of over 55% in size. Also: potency is read from the fitted curve at half-maximal effect. In short, it runs like this:
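Antagonism measured as loss of luciferase signal in GH3 cells stably carrying a TRE-luciferase reporter, co-treated with compound and T3 (1 nM final) for 23.5 h at 37 C. Viability was read in the same well by CellTiter-Fluor.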

Assay [10] addresses Estrogen receptor (Homo sapiens) (UniProt P03372). Nature of the assay: qHTS assay to identify small molecule antagonists of the estrogen receptor alpha (ER-alpha) signaling pathway (AID 743069; active = well fitted curve in the direction sought with a large enough effect in the signal ratio in the repeat runs, not every such curve was filed as active; inconclusive = weak or mixed curves, or effect the other way; inactive = no such curve, though single readings can be large or run the other way; the % refers to the signal ratio). The gist of the method:
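ER-alpha-UAS-bla GripTite HEK293 line; 2% charcoal-stripped FBS overnight; plated, 4 hr 37C/5% CO2; cpd in DMSO + 17beta-estradiol, 18 hr 37C; LiveBLAzer B/G FRET substrate 2 hr RT; fluorescence intensity.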

Assay [11] in a line: qHTS assay to identify small molecule antagonists of the estrogen receptor alpha (ER-alpha) signaling pathway - cell viability counter screen (AID 743074; calls by dose curve;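 also: HEK293 cells carrying ER-alpha-UAS-bla reporter stimulated with 17beta-estradiol; nearly all actives have a fitted effect of over 45% in size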; also: potency is read from the fitted curve at half-maximal effect).
The nature of assay [12]: qHTS assay to identify small molecule antagonists of the estrogen receptor alpha (ER-alpha) signaling pathway using the BG1 cell line (AID 743080; calls by dose curve;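 also: BG1 cells stimulated with 17beta-estradiol alongside compound; series mostly up to about 70 µM; nearly all actives have a fitted effect of over 25% in size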). The gist of the method: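 After 5 days in phenol-red-free 10% charcoal-stripped FBS medium, BG1-Luc-4E2 cells were seeded, left 24 h at 37 C, co-treated with compounds and 17beta-estradiol for 21.5 h, then assayed for viability and luciferase.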

Another assay has as its target Aromatase (Homo sapiens) (UniProt P11511). The assay can be described thus: qHTS assay to identify aromatase inhibitors (AID 743083). Also: nearly all actives have a fitted effect of over 55% in size. Also: potency is read from the fitted curve at half-maximal effect.
In assay [13] the target is Estrogen receptor (Homo sapiens) (UniProt P03372). Nature of the assay: qHTS assay to identify small molecule agonists of the estrogen receptor alpha (ER-alpha) signaling pathway using the BG1 cell line (AID 743079). Also: nearly all actives have a fitted effect of over 20% in size. Also: potency is read from the fitted curve at half-maximal effect.
Estrogen receptor (Homo sapiens), sequence (P03372 whole entry, looked up): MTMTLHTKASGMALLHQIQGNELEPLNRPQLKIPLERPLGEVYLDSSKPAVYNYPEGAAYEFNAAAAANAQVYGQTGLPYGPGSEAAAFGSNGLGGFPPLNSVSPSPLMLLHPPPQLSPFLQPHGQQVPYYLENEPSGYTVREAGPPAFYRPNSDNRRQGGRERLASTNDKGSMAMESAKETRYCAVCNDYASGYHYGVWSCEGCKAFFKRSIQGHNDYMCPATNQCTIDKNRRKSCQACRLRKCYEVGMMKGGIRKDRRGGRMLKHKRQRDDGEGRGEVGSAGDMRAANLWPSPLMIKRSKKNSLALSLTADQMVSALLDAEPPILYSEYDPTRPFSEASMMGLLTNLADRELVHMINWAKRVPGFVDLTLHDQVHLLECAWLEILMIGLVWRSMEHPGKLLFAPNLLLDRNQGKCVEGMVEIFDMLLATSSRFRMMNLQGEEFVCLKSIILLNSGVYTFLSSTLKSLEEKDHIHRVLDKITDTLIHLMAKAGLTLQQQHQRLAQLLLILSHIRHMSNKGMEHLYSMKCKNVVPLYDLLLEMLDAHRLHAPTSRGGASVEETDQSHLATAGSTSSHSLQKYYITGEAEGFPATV
Assay [14] is described as follows: qHTS assay to identify small molecule antagonists of the androgen receptor (AR) signaling pathway - cell viability counter screen (AID 743033; also: nearly all actives have a fitted effect of over 45% in size; also: potency is read from the fitted curve at half-maximal effect).
Assay [15] has as its target Androgen receptor (Homo sapiens) (UniProt P10275). The assay can be described thus: qHTS assay to identify small molecule antagonists of the androgen receptor (AR) signaling pathway (AID 743035; active = well fitted inhibition curve with a large enough effect in the signal ratio in the repeat runs, not every such curve was filed as active; inconclusive = weak or mixed curves, or effect the other way; inactive = no such curve, though single readings can be large or run the other way; the % refers to the signal ratio). The gist of the method:
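Beta-lactamase FRET read (2 h RT incubation with LiveBLAzer B/G) following 16 h of compound plus R1881 treatment of AR-UAS-bla HEK293 cells, which had been pre-incubated 4 h at 37C.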

For assay [16] the target is unchanged. Nature of the assay: qHTS assay to identify small molecule agonists of the androgen receptor (AR) signaling pathway (AID 743036; active = well fitted activation curve with a large enough effect in the signal ratio in the repeat runs, with a control signal flat, not every such curve was filed as active; inconclusive = weak or mixed curves, or effect the other way; inactive = no such curve, though single readings can be large or run the other way; the % refers to the signal ratio). The gist of the method: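 Following a 4 h settling period, AR-UAS-bla HEK293 cells were dosed with compounds for 16 h at 37C. A 2 h room-temperature incubation with LiveBLAzer B/G FRET substrate preceded the fluorescence measurement.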

The target is the same in assay [17]. Nature of the assay: qHTS assay to identify small molecule agonists of the androgen receptor (AR) signaling pathway using the MDA cell line (AID 743040; also: nearly all actives have a fitted effect of over 20% in size). In short, it runs like this: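 Cells plated, 5 h at 37C/0% CO2; compound or DMSO pinned; 16 h at 37C; ONE-Glo added; luminescence measured after 30 min at room temperature. Reporter line: MDA-kb2 with MMTV-luciferase responsive to AR and GR.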

The target is the same in assay [18]. Nature of the assay: qHTS assay to identify small molecule antagonists of the androgen receptor (AR) signaling pathway using the MDA cell line (AID 743042; also: nearly all actives have a fitted effect of over 55% in size). The gist of the method:
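Antagonist mode: compounds plus R1881 agonist added to MDA-kb2 AR-luc cells, incubated 16 h at 37C. Luciferase reporter luminescence quantified, with multiplexed CellTiter-Fluor readout for cell viability.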

Aromatase (Homo sapiens), sequence (P11511 whole entry, looked up): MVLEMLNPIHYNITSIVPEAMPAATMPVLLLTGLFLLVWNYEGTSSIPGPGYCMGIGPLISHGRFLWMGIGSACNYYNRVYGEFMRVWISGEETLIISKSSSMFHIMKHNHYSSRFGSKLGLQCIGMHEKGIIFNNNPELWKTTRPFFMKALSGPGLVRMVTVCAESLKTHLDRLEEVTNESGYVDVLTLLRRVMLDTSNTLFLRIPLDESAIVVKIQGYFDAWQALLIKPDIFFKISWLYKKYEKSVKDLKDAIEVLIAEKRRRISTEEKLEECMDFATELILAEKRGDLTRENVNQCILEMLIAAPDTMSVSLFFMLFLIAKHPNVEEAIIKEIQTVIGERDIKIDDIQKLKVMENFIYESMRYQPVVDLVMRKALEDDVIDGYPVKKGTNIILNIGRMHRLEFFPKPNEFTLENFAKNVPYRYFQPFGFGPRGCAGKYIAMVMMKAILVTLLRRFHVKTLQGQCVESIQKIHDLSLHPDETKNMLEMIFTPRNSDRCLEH
Androgen receptor (Homo sapiens), sequence (P10275 whole entry, looked up): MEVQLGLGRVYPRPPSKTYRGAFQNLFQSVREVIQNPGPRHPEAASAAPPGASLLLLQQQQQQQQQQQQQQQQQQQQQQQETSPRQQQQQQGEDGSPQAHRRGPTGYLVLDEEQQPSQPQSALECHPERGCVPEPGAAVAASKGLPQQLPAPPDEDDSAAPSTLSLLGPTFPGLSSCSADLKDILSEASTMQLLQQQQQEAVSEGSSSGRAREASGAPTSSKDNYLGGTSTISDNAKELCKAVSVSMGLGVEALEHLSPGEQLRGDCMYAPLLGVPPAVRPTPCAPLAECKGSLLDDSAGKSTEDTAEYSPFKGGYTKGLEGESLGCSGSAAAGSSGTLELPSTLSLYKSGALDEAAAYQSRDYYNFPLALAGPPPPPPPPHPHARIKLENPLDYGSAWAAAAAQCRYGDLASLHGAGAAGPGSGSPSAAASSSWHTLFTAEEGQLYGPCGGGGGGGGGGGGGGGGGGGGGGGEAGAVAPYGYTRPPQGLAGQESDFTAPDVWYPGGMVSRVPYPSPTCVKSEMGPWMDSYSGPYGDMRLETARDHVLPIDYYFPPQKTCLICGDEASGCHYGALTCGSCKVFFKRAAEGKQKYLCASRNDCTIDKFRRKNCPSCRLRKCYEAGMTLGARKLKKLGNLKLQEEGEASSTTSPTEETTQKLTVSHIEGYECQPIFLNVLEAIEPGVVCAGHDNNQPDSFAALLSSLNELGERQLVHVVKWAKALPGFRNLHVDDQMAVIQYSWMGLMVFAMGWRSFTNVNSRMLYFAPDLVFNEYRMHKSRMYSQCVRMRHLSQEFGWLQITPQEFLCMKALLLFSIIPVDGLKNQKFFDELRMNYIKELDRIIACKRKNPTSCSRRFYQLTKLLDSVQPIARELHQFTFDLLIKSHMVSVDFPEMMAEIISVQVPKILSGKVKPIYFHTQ

In the case of `CCc1oc2ccccc2c1C(=O)c1cc(I)c(O)c(I)c1`, the Potency was 29.8 µM (active) in [1], 33.5 µM (active) in assay [2] and 29.8 µM (active) in [3]. The call in [4] was inactive. Further, the Potency entry in assay [5] and in [6] was “inactive” throughout.

`OC/C=C/CO`: the Potency result in assay [1], in assay [2], in assay [7], in assay [8], in assay [3] and in [9] was “inactive” each time. The Potency result (in assay [10]; in [11]; in [12]; in assay [6]; with Aromatase (Homo sapiens)) was “inactive” in each case. The result in assay [4] was inactive.

Regarding `O[C@@H]([C@H](O)[C@H](O)CBr)[C@H](O)CBr`, the Potency result in [1], in assay [2], in assay [7], in assay [8], in assay [3] and in assay [9] was “inactive” in each case. Also, the Potency result in assay [10], in assay [11], in [5], in assay [13], in assay [12] and in assay [6] was “inactive” each time. The Potency result with Aromatase (Homo sapiens) was “inactive”. In assay [4], the outcome was inactive.

For the compound `CC(C)(C)c1csc(-c2cc3cc(OCc4ccccc4CC(=O)O)ccc3o2)n1`, the Potency in [7] is 61.1 µM (active); in [3] it was 54.5 µM (active); in assay [9], 61.1 µM (active); in [11] it was 24.5 µM (active). The result in [4] was inactive. In addition, the Potency result in assay [5] and in [6] was “inactive” throughout.

For `COc1cccc(OC)c1C(=O)O`, the Potency result in [2], in [7], in assay [14], in assay [8], in assay [3] and in assay [9] was “inactive” throughout. For the same compound, the Potency result in assay [11] and in assay [6] was “inactive” throughout. Besides, the call in assay [4] was inactive.

On to `OC1CCCc2ccccc21` (stereo not drawn), for which the Potency entry in assay [1], in assay [14], in [8], in [3], in [10] and in assay [11] was “inactive” in each case. Also, the Potency result (in assay [5]; in [13]; in assay [12]; in [6]; with Aromatase (Homo sapiens)) was “inactive” in each case. Also, the result in [4] was inactive.

Regarding `Cc1cc(C(C#N)c2ccc(Cl)cc2)c(Cl)cc1NC(=O)c1cc(I)cc(I)c1O` (stereo not drawn), the Potency was 26.6 µM (active) in [1], 26.6 µM (active) in assay [7], 23.7 µM (active) in assay [3] and 5.35 µM (active) in [11]. In addition, the Potency result in assay [14], in assay [5] and in assay [6] was “inactive” throughout. For the same compound, the call in assay [4] was inactive.

For the compound `C=CCCC(=O)/C=C/C1C(C)=CCCC1(C)C` (stereo not drawn), the Potency result in assay [1], in assay [14], in assay [8], in [11] and in assay [6] was “inactive” in each case. In addition, the Potency in assay [9] was 61.1 µM (active). Besides, the call in assay [4] was inactive.

For the compound `CC(C)OC(=O)C(O)(CC(=O)O)CC(=O)O`, the Potency result in [1], in assay [2], in assay [7], in assay [15], in assay [16] and in assay [8] was “inactive” each time. Besides, the Potency entry in assay [18], in assay [3], in assay [10], in assay [11], in assay [5] and in [13] was “inactive” each time. In addition, the Potency result (in [12]; in [6]; with Aromatase (Homo sapiens)) was “inactive” in each case. For the same compound, the call in assay [17] was inactive.

For the compound `O=C1c2ccccc2C(=O)N1SC1CCCCC1`, the Potency in assay [1] is 15.3 µM (active) and 5.45 µM (active); in assay [2], 6.85 µM (active) and 5.45 µM (active); in [7] it was 17.2 µM (active) and 4.33 µM (active); in [14], 38.9 µM (active) and 49 µM (active); in assay [3], 30.6 µM (active) and 21.7 µM (active); with Aromatase (Homo sapiens), 43.2 µM (active). The call in assay [4] was inactive. The Potency entry in assay [5], in assay [13], in assay [12] and in [6] was “inactive” each time.

With `Cc1c(F)c(N2CCNC(C)C2)cc2c1c(=O)c(C(=O)O)cn2C1CC1` (stereo not drawn), the Potency entry in [1], in assay [7], in assay [8], in assay [10], in assay [11] and in assay [5] was “inactive” throughout. Further, the Potency entry (in assay [13]; in [12]; in assay [6]; with Aromatase (Homo sapiens)) was “inactive” in each case.

`O=c1oc2cc(O)ccc2c2oc3cc(O)ccc3c12`: the Potency result in assay [1], in [2], in assay [14], in assay [8], in assay [3] and in assay [6] was “inactive” each time. For the same compound, the Potency result in the assay with Aromatase (Homo sapiens) is “inactive”.

Turning to `O=C1CCCCCCCCCCCCCCCO1`, the Potency result in [1], in assay [7], in assay [14], in [8], in assay [3] and in [9] was “inactive” each time. Also, the Potency entry (in assay [11]; in assay [5]; in [13]; in [12]; in [6]; in the assay with Aromatase (Homo sapiens)) was “inactive” each time. In addition, the compound was called inactive in assay [4].

Take `CCCCCCC1CCCC(=O)O1` (stereo not drawn): the Potency result in assay [1], in assay [2], in assay [7], in assay [3], in [9] and in assay [11] was “inactive” each time. Besides, the Potency entry in assay [6] is “inactive”. For the same compound, the outcome in assay [4] was inactive.

Consider `CCN(CC)C(=O)c1cc(S(=O)(=O)Cc2ccccc2)c(N2CCC(c3ccccc3)CC2)cc1N(CC)CCN(C)C`, for which the Potency in assay [1] was 5.96 µM (active) and 17 µM (active); in assay [2], 11.9 µM (active) and 13.5 µM (active); in assay [7], 10.6 µM (active) and 17 µM (active); in assay [14] it was 15.3 µM (active); in assay [3] it was 3.35 µM (active) and 4.28 µM (active); in [9], 4.22 µM (active) and 4.8 µM (active). Further, the result in [4] was inactive. The Potency entry in assay [10], in assay [5], in assay [13] and in assay [12] was “inactive” each time.

For `C#C[C@]1(O)CC[C@H]2[C@@H]3[C@H](C)CC4=C(CCC(=O)C4)[C@H]3CC[C@@]21C`, the Potency in [1] is 10.6 µM (active); in assay [2], 29.8 µM (active); in [7], 21.1 µM (active); in assay [9], 26.6 µM (active); in assay [5], 13.4 nM [inconclusive] (active); in [13], 3.8 nM (active). Also, the Potency entry (in [14]; in assay [8]; in assay [11]; in assay [12]; in [6]; with Aromatase (Homo sapiens)) was “inactive” throughout.

Source of the values: PubChem BioAssay (Tox21).
